The source of these data is the supplement of paper PMC8728848.

The full list was thinned out, with the strongest signals kept by preference.

Test in all cases: glycan array binding signal (z-score within array); higher = stronger binding
The test system of test [1] is Neu5Gc(a2-3)Gal(b1-4)GlcNAc. Conditions: glycan notation: IUPAC condensed, linker removed. The method in brief:
(§1)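 Glycan array binding is given as a within-array Z-score, which can be read as non-binding when negative. The arrays, 3228 of them, came from the Consortium for Functional Glycomics database and were retained only where the protein sequence was available. Z-scores were averaged across arrays of the same protein sequence at different concentrations or buffers and across linkers.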

In test [2] the test system is Neu5Ac(a2-8)Neu5Ac. Conditions: glycan notation: IUPAC condensed, linker removed. The method in brief:
as §1

Test [3] has as its system Neu5Ac9Ac(a2-3)Gal(b1-3)GlcNAc. Conditions: glycan notation: IUPAC condensed, linker removed. In short, it runs like this: as §1
Test [4] relates to Neu5Ac(a2-8)Neu5Ac(a2-8)Neu5Ac(a2-8)Neu5Ac(a2-3)[GalNAc(b1-4)]Gal(b1-4)Glc. The conditions noted are these: glycan notation: IUPAC condensed, linker removed. The method in brief:
as §1

The test system of test [5] is Neu5Ac9Ac(a2-6)Gal(b1-4)GlcNAc. The conditions noted are these: glycan notation: IUPAC condensed, linker removed. In short, it runs like this:
as §1

Test [6] has as its system Neu5Ac(b2-6)GalNAc. The conditions noted are these: glycan notation: IUPAC condensed, linker removed. The method in brief:
as §1

Test [7] deals with Neu5Ac(a2-8)Neu5Ac(a2-8)Neu5Ac. The conditions noted are these: glycan notation: IUPAC condensed, linker removed; mutation: D138V, E140I. The method in brief: as §1
In test [8] the test system is Neu5Ac9Ac(a2-3)Gal(b1-4)GlcNAc. The conditions noted are these: glycan notation: IUPAC condensed, linker removed; mutation: R125K. The method in brief:
as §1

In test [9] the test system is Neu5Gc(a2-3)Gal(b1-3)[Fuc(a1-4)]GlcNAc. The conditions noted are these: glycan notation: IUPAC condensed, linker removed; mutation: R125K. In short, it runs like this: as §1
Test [10] has as its system Neu5Gc(a2-3)Gal(b1-4)GlcNAc(b1-3)Gal(b1-4)GlcNAc(b1-2)Man(a1-3)[Neu5Gc(a2-3)Gal(b1-4)GlcNAc(b1-3)Gal(b1-4)GlcNAc(b1-2)Man(a1-6)]Man(b1-4)GlcNAc(b1-4)GlcNAc. The conditions noted are these: glycan notation: IUPAC condensed, linker removed. In short, it runs like this: as §1

Chain of CHI3L1 (Homo sapiens), P36222 (P36222 whole entry): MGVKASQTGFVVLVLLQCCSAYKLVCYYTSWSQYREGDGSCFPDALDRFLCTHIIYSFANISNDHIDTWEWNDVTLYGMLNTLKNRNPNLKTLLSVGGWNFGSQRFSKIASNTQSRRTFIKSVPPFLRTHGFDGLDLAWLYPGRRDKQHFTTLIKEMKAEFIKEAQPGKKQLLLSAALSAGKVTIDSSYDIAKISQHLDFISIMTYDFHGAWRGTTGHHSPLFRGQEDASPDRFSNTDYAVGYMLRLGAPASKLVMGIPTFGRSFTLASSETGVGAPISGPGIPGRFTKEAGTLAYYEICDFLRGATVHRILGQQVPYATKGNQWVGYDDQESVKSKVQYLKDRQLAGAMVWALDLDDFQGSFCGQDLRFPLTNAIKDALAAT
Chain of 6RG (Lolium perenne) (chain, as listed by the source): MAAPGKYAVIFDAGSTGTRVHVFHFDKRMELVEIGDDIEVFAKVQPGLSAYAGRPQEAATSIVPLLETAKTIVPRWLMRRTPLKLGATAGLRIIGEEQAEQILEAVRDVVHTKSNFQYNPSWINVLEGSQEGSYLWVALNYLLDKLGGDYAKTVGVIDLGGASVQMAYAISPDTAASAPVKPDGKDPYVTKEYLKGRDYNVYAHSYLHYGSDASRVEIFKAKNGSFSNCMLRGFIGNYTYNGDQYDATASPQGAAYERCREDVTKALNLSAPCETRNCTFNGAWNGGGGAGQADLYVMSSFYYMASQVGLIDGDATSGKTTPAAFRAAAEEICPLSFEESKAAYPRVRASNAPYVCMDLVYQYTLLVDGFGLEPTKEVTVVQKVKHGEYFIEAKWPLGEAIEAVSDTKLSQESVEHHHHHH
Chain of CHT (Homo sapiens) (chain, as listed by the source): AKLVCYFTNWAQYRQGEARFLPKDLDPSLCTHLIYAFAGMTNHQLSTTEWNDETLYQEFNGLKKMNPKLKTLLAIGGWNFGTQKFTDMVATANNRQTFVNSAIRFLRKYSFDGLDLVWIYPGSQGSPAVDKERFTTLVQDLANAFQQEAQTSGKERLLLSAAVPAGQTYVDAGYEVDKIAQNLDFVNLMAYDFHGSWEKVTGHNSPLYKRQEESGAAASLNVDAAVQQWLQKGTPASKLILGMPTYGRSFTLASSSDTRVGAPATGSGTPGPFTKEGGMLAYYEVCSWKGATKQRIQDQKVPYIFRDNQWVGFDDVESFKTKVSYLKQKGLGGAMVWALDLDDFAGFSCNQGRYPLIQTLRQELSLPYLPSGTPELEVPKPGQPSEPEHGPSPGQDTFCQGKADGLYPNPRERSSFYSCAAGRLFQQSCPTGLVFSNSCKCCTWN
Chain of Avaren (Actinomycete K97) (chain, as listed by the source): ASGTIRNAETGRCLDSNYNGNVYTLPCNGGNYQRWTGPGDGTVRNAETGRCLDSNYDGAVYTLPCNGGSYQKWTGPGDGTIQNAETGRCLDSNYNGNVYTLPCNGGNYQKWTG
Chain of 6RG (Lolium perenne), B9U140 (B9U140 entry or part of it): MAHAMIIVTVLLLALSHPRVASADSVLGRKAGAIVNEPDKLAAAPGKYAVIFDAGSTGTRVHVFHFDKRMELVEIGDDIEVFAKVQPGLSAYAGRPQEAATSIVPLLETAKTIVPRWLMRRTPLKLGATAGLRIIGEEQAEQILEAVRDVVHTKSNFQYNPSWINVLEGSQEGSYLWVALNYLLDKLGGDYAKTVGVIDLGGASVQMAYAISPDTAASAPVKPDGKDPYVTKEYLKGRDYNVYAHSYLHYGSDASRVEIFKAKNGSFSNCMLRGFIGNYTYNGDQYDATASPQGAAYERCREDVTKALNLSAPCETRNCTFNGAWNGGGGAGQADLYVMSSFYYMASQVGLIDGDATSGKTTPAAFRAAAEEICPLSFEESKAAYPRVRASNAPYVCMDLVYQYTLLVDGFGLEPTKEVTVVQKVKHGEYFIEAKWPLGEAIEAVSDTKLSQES
Chain of C3b (Homo sapiens), P01024 (P01024 23-667): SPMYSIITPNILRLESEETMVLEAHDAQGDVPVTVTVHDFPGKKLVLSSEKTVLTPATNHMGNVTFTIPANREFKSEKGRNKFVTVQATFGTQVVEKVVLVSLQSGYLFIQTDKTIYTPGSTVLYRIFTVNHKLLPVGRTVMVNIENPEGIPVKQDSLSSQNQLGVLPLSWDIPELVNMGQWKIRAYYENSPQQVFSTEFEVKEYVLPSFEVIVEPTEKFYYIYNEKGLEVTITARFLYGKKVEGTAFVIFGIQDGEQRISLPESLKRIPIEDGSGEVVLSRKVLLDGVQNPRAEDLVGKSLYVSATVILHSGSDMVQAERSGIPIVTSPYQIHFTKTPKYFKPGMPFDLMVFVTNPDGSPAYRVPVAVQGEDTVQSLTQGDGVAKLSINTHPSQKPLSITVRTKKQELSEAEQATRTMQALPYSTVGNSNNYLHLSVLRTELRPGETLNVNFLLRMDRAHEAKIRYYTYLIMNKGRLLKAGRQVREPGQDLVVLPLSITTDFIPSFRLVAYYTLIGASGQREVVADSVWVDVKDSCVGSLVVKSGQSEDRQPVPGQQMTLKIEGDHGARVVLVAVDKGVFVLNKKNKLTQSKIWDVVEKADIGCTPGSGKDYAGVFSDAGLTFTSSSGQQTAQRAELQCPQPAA
Chain of Neurocan (Homo sapiens), O14594 (O14594 other isoform, or with tags, fused parts or gaps): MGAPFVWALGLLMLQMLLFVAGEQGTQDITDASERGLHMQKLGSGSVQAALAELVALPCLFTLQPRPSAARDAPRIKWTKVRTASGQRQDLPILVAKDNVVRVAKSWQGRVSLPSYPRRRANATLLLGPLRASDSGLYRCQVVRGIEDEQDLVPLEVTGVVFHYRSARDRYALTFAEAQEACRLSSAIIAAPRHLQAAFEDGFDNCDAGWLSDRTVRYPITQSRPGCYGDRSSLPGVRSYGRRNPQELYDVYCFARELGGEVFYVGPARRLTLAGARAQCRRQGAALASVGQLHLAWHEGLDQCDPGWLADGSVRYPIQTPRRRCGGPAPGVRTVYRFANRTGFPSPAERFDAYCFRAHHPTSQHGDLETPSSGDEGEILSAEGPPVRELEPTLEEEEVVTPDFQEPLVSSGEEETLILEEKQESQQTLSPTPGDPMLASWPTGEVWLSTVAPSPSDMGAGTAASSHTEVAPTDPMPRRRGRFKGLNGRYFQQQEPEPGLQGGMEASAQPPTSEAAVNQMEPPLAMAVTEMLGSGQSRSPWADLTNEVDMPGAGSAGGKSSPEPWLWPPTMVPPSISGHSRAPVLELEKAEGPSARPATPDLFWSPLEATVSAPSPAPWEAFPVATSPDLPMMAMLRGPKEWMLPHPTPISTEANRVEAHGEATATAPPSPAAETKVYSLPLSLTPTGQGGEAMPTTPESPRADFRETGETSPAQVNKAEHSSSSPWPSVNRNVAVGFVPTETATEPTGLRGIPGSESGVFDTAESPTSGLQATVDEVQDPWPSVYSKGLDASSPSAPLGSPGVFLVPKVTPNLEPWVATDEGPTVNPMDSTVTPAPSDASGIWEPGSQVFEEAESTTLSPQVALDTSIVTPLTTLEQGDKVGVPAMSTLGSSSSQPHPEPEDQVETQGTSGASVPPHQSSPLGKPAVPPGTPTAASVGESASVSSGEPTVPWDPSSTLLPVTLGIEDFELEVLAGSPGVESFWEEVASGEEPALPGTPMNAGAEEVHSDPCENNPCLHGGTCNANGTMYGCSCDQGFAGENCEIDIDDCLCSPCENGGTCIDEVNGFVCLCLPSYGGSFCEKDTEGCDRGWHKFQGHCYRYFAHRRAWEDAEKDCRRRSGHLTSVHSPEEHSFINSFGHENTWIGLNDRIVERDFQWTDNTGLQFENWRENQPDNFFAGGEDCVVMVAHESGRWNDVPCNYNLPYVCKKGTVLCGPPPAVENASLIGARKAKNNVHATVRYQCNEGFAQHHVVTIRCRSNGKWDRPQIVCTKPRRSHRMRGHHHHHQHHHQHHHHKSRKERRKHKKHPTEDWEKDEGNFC

As to Neurocan (Homo sapiens), O14594, in test [1], the “glycan array binding signal (z-score)” value was -0.18. With CHI3L1 (Homo sapiens), P36222, the entries for the “glycan array binding signal (z-score)” value in test [2] and in test [3] were -0.091 and -0.07, respectively.

In the case of C3b (Homo sapiens), P01024, the “glycan array binding signal (z-score)” value in [4] is -0.102. Turning to MpAFP RI GFP (Marinomonas primoryensis), the “glycan array binding signal (z-score)” value in [3] is 0.228; in test [5], -0.772. Regarding 6RG (Lolium perenne), B9U140, the “glycan array binding signal (z-score)” value in test [5] was 2.52. Turning to Avaren (Actinomycete K97), the “glycan array binding signal (z-score)” value in [6] was -0.14. On to CHT (Homo sapiens), for which, in [7], the “glycan array binding signal (z-score)” value is -0.166. Siglec-8 (Homo sapiens), Q9NYZ4: the “glycan array binding signal (z-score)” value in test [2] was 0.014; in test [3], -0.078; in test [8], -0.109; in test [9], -0.465; in test [10], 0.025; in test [1] (mutation: R125K), -0.109.

With 6RG (Lolium perenne), the “glycan array binding signal (z-score)” value in test [2] was -0.273.
